Bioassay records deposited in PubChem by National Center for Advancing Translational Sciences (NCATS).
IL1B secr inh: inflammasome signaling inhibition, IL-1 beta readout | THP-1 LPS/ATP IL-1B secretion, AlphaLISA, 16 h; active compounds read low | activity change, % at 57.5 µM | hit rate 4.7% among 360,000; in the data active means activity change below about -50%; inconclusive means mostly about -30% to -49%
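THP-1 cells pretreated 1 hr with compounds (up to 57.5 uM final), then stimulated with LPS (250 ng/mL final) plus ATP (1.25 mM final); secreted IL-1B measured by AlphaLISA after 16 hr, decreased signal indicating inhibition.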
HT1080 IDH1KD tx: kills HT-1080 cells with IDH1 knockdown | HT-1080 IDH1 knockdown viability, ATP luminescence, 48 h | hit rate 2% among 360,000 | Potency, µM (highest dose often 46.1 µM), for the others: at the top dose activity, negative = toxicity, hits mostly cytotoxic;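 further: potency means the concentration at half of the fitted maximal effect; 0% = DMSO wells and -100% = cell-free medium wells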
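% activity derives from luminescence (CellTiter-Glo), normalised to DMSO and no-cell wells. HT-1080-IDH1KD cells, 750/well, had 48 h compound exposure at 37 °C.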
HT1080NT lethal: kills 2HG-producing HT-1080-NT fibrosarcoma cells; HT-1080-NT fibrosarcoma viability, CellTiter-Glo ATP luminescence, 48 h; Potency, µM (series often up to 46.1 µM), for inactives: at the top dose activity, negative = less viability, most hits filed as cytotoxic; hit rate 1.6% among 360,000; AID 686970;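 further: NT is the 2HG producing partner of a matched IDH1 knockdown line; potency means the concentration at half of the fitted maximal effect; 0% = DMSO-treated cells and -100% = media-only wells without cells; nearly all actives have a fitted effect of over 55% in size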
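750 cells/well, RPMI + 5% FBS; 2 h settle, compound pin-transfer, 48 h at 37 degrees C. CellTiter-Glo 10 min RT, luminescence. Normalized to DMSO and media-only wells.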
TDP1 cell CPT: DT40-hTDP1 cell growth loss with CPT; chicken DT40 Tdp1-/-;hTDP1 cells + 20 nM CPT, ATP luminescence, 48 h; Potency, µM (titrated, usually from 46.2 µM), inactives show at the top dose activity change, negative = growth inhibition, actives largely listed as inhibitors; hit rate 12% among 420,000; AID 686979; further: potency means the concentration at half of the fitted maximal effect; nearly all actives have a fitted effect of over 55% in size
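Cell growth measured by CellTiter-Glo luminescence after a minimum 48 h, 37 C compound exposure with 20 nM CPT in Tdp1-knockout DT40 cells stably expressing hTDP1, seeded 400/well; qHTS titration format.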
TDP1 cell noCPT: qHTS for Inhibitors of human tyrosyl-DNA phosphodiesterase 1 (TDP1): qHTS in cells in absence of CPT | Potency, µM (top dose mostly 46.2 µM), inactives show top-dose activity change, negative = growth inhibition, actives largely listed as inhibitors | DT40 Tdp1-/- hTDP1 cells, no CPT, ATP luminescence, 48 h | AID 686978, 2013 | hit rate 15% among 420,000; further: potency means the concentration at half of the fitted maximal effect; nearly all actives have a fitted effect of over 55% in size
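No-CPT arm: Tdp1-/-;hTDP1 DT40 cells (400/well) plus compounds, incubated ≥48 hr at 37 °C. Readout CellTiter-Glo luminescence.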
uPA generation: inhibitors of cell surface uPA generation; cell surface uPA generation assay, qHTS; Potency, µM (doses to about 38.3 µM), for the others: at the top dose activity change, negative = inhibition, hits mostly inhibitors; hit rate 0.31% among 330,000; active means well fitted inhibition curve with a large enough effect; inconclusive means small, poorly fitted or top-dose-only effect; inactive means no such curve, though single readings can be large or run the other way; tested in mouse RAW 264.7 cells; further: potency means the concentration at half of the fitted maximal effect; nearly all actives have a fitted effect of over 55% in size
* marks the source's active call; other numbers are inactive results; [ ] = another dose, or the depositor's remark. Compounds with a hit are over-represented: about 19% of the library has one in this group of screens. Unless noted, the call rests on the fitted dose curve; in most records, active means well fitted curve in the direction sought with a large enough effect; inconclusive means small, poorly fitted or top-dose-only effect, or another doubt; inactive means no such curve, though single readings can be large; an effect the other way counts as inactive or inconclusive. Unless noted, on the % scale 0 is the no-effect control and ±100 the full control effect.

What do the screens show for `CN(C)c1cc(NC(=O)CNC(C)(C)CC(C)(C)C)c2ccccc2n1`?
IL1B secr inh: -13; HT1080 IDH1KD tx: inconclusive; HT1080NT lethal: inconclusive; TDP1 cell CPT: inconclusive; TDP1 cell noCPT: 16µM*; uPA generation: -3%

What do the screens show for `CCOC(=O)N1CCN(C(=O)c2cc(S(=O)(=O)N3CCCC3)cn2C)CC1`?
IL1B secr inh: 2; HT1080 IDH1KD tx: 9%; HT1080NT lethal: 7%; TDP1 cell CPT: -4%; TDP1 cell noCPT: 6%; uPA generation: 0%

What do the screens show for `CN(C)CCn1c2c(c(SCC(=O)Nc3cccc4ccccc34)nc1=O)CCC2`?
IL1B secr inh: inconclusive; HT1080 IDH1KD tx: -4%; HT1080NT lethal: -17%; TDP1 cell CPT: 7%; TDP1 cell noCPT: -27%; uPA generation: 0%

Results for O=C(Nc1cccc(S(=O)(=O)N2CCCCCC2)c1)c1cc(=O)c2ccccc2o1 ?
IL1B secr inh: -9; HT1080 IDH1KD tx: -18%; HT1080NT lethal: -10%; TDP1 cell CPT: 23µM*; TDP1 cell noCPT: 13µM*; uPA generation: -19%

What do the screens show for `COc1ccc(C(=O)Nc2nc3c(s2)CCCC3)cc1Cl`?
TDP1 cell CPT: inconclusive; TDP1 cell noCPT: 15µM*

Results for COc1ccc(N(C(=O)COc2ccc(F)cc2)S(=O)(=O)c2ccc(C)cc2)cc1 ?
IL1B secr inh: 0; HT1080 IDH1KD tx: 3%; HT1080NT lethal: 2%; TDP1 cell CPT: -5%; TDP1 cell noCPT: -13%; uPA generation: 1%

Results for COC(=O)Cn1cc([N+](=O)[O-])nc1C ?
IL1B secr inh: -10; HT1080 IDH1KD tx: -1%; HT1080NT lethal: 2%; TDP1 cell CPT: -5%; TDP1 cell noCPT: -9%; uPA generation: -7%

Results for O=S(=O)(NCc1ccc(F)cc1)c1ccc(N2CCCCS2(=O)=O)cc1 ?
TDP1 cell CPT: 23µM*; TDP1 cell noCPT: 21µM*

What do the screens show for `Cn1c(N)c(C(=O)COC(=O)c2cc(S(=O)(=O)N3CCOCC3)ccc2F)c(=O)n(C)c1=O`?
IL1B secr inh: -105*; HT1080 IDH1KD tx: inconclusive; HT1080NT lethal: inconclusive; TDP1 cell CPT: 5%; TDP1 cell noCPT: 5%; uPA generation: 2%

What do the screens show for `COc1ccc(Cl)cc1NC(=O)Cn1c(=O)n(-c2ccc(C)cc2)c(=O)c2ccc(C(=O)NCc3ccccc3Cl)cc21`?
TDP1 cell CPT: 4.6µM*; TDP1 cell noCPT: inconclusive

How did O=C(C1c2ccccc2Oc2ccccc21)N1CCN(c2ccc(Cl)cc2)CC1 do in these assays?
IL1B secr inh: inconclusive; HT1080 IDH1KD tx: inconclusive; HT1080NT lethal: inconclusive; TDP1 cell CPT: inconclusive; TDP1 cell noCPT: 15µM*; uPA generation: -2%

What do the screens show for `COc1cc(OC)c(OC)cc1/C=c1\[nH]c(=O)/c(=C/c2cc(OC)c(OC)cc2OC)[nH]c1=O`?
TDP1 cell CPT: 0.79µM*; TDP1 cell noCPT: 0.71µM*

How did COc1cc(OC)cc(C2=Cc3ccccc3C(CC(=O)c3ccco3)N2c2ccc(-c3ccc(C(N)=O)cc3)cc2)c1 (configuration not stated) do in these assays?
IL1B secr inh: -13; HT1080 IDH1KD tx: -11%; HT1080NT lethal: inconclusive; TDP1 cell CPT: inconclusive; TDP1 cell noCPT: inconclusive

How did CCOC(=O)N1CCN(C(=O)CSc2nc3c(cnn3-c3ccccc3)c(=O)[nH]2)CC1 do in these assays?
IL1B secr inh: 53; HT1080 IDH1KD tx: 1%; HT1080NT lethal: -6%; TDP1 cell CPT: inconclusive; TDP1 cell noCPT: 23µM*; uPA generation: -9%

How did CCn1c(=N)c(C(=O)NCc2ccccc2)cc2c(=O)n3cc(C)ccc3nc21 do in these assays?
TDP1 cell CPT: -3%; TDP1 cell noCPT: 2%

How did CC(C)(O)c1[nH]c2cc(F)ccc2c1C(C)(C)O do in these assays?
IL1B secr inh: 22; HT1080 IDH1KD tx: -4%; HT1080NT lethal: 3%; TDP1 cell CPT: inconclusive; TDP1 cell noCPT: -25%; uPA generation: 6%

How did O=C(C1=C[C@H](c2csc3ccccc23)C[C@H](OCc2ccc(CO)cc2)O1)N1CCN(Cc2ccc3c(c2)OCO3)CC1 do in these assays?
IL1B secr inh: inconclusive; HT1080 IDH1KD tx: -1%; HT1080NT lethal: -12%; TDP1 cell CPT: 16µM*; TDP1 cell noCPT: inconclusive; uPA generation: inconclusive

How did COc1ccccc1-c1sc2ccccc2c1-c1ccc2c(c1)OCO2 do in these assays?
IL1B secr inh: 0; HT1080 IDH1KD tx: -5%; HT1080NT lethal: -21%; TDP1 cell CPT: 23µM*; TDP1 cell noCPT: inconclusive; uPA generation: -16%

How did O=C(Cn1nnc(-c2ccccc2)n1)NCC(=O)Nc1ccc(F)c(F)c1F do in these assays?
IL1B secr inh: 50; HT1080 IDH1KD tx: 3%; HT1080NT lethal: 6%; TDP1 cell CPT: -4%; TDP1 cell noCPT: -4%; uPA generation: -1%

What do the screens show for `Cc1ccc(CN(Cc2ccco2)c2cnc(S(C)(=O)=O)nc2C(=O)Nc2ccccc2Br)o1`?
TDP1 cell CPT: 9.2µM*; TDP1 cell noCPT: 8.2µM*

Results for COc1cc(NC(=O)CN2Cc3ccccc3C2=O)cc(OC)c1OC ?
TDP1 cell CPT: -15%; TDP1 cell noCPT: -27%

What do the screens show for `Cc1ccccc1-n1cnc2c(sc3nc(N4CCOCC4)c4c(c32)CCCC4)c1=O`?
IL1B secr inh: -29; HT1080 IDH1KD tx: inconclusive; HT1080NT lethal: inconclusive; TDP1 cell CPT: 18µM*; TDP1 cell noCPT: 15µM*; uPA generation: 0%

How did Cc1cc(C)n(C(=O)/C(C#N)=C/N(C)C)n1 do in these assays?
IL1B secr inh: -9; HT1080 IDH1KD tx: 17%; HT1080NT lethal: 13%; TDP1 cell CPT: -2%; TDP1 cell noCPT: -17%; uPA generation: -1%

Results for Cc1nc2ccc(C(=O)NCCCn3ccnc3)cn2c1N(C)C(=O)CCc1ccccc1 ?
IL1B secr inh: 2; HT1080 IDH1KD tx: 12%; HT1080NT lethal: 29%; TDP1 cell CPT: -11%; TDP1 cell noCPT: 3%

How did Cc1cc(/C=c2/sc3nc4ccccc4n3c2=O)c(C)n1-c1ccccn1 do in these assays?
IL1B secr inh: -58*; HT1080 IDH1KD tx: 6%; HT1080NT lethal: -20%; TDP1 cell CPT: inconclusive; TDP1 cell noCPT: 18µM*

How did COc1ccc(S(=O)(=O)/N=C2\C=C(Nc3ccc(O)cc3)C(=O)c3ccccc32)cc1 do in these assays?
IL1B secr inh: -96*; HT1080 IDH1KD tx: 2.1µM*; HT1080NT lethal: 1.8µM*; TDP1 cell CPT: 0.82µM*; TDP1 cell noCPT: 1.5µM*; uPA generation: -6%

Results for Cc1c(CC(=O)N[C@H](C(=O)O)C(C)C)c(=O)oc2cc3c(cc12)CCC(C)(C)O3 ?
IL1B secr inh: 16; HT1080 IDH1KD tx: 16%; HT1080NT lethal: 19%; TDP1 cell CPT: inconclusive; TDP1 cell noCPT: 23µM*; uPA generation: 0%

What do the screens show for `CC(=O)n1cc([C@@H]2C=C(C(=O)Nc3ccccc3)O[C@H](OCc3ccc(CO)cc3)C2)c2ccccc21`?
IL1B secr inh: 22; HT1080 IDH1KD tx: -16%; HT1080NT lethal: -15%; TDP1 cell CPT: 23µM*; TDP1 cell noCPT: 13µM*; uPA generation: -1%
